Assay results taken from ChEMBL document CHEMBL1961873, “Compounds: GSK PKIS; Assays: Nanosyn kinase panel” (2012).
Where “and” joins values, the source holds several entries; their conditions need not be identical. Equal entries are not always repeated.

biological target: Ribosomal protein S6 kinase alpha-4 (Homo sapiens) (UniProt O75676); settings: at 1 µM
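Also: mean inhibition of MSK2, GSK PKIS.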

Ribosomal protein S6 kinase alpha-4 (Homo sapiens), sequence (O75676 whole entry, looked up): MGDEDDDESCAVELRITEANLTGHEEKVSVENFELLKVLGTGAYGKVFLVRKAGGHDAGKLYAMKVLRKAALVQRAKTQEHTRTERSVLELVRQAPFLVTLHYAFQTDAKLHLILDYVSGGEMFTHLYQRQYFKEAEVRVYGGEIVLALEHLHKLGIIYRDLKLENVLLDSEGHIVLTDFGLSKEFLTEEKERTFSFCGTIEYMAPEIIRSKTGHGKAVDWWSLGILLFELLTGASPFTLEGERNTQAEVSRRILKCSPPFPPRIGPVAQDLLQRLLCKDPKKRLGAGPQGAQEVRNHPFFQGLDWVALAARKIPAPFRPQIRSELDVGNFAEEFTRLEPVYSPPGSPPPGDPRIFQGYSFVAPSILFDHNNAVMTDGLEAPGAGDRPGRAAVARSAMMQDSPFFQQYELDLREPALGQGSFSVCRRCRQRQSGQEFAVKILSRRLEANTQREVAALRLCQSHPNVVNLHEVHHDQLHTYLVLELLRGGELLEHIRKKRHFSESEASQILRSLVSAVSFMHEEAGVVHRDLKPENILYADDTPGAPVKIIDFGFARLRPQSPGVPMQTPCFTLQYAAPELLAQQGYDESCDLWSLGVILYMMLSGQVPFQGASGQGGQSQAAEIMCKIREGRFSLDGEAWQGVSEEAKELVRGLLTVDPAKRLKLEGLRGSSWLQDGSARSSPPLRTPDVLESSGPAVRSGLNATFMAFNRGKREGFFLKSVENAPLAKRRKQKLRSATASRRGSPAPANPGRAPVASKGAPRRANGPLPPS

Compound	inhibition
c1cnn2ncc(-c3ccnc(NCCCN4CCOCC4)n3)c2c1	7.41%
CS(=O)(=O)CCNCc1ccoc1-c1ccc2ncnc(Nc3ccc(OCc4ccccc4)cc3)c2c1	-1.22%
COc1ccccc1-c1cc(/C=C2\C(=O)Nc3ncc(Br)cc32)cc(Br)c1O	6.3%
CN(C)CCNC(=O)Nc1ccc(N(C)c2ccnc(Nc3ccc(CS(C)(=O)=O)cc3)n2)cc1	4.32%
N#Cc1cccc(Nc2ncc(-c3ccccc3)o2)c1	2.71%
Cc1nnc(-c2cccc(-c3ccc(C(=O)NCC4CC4)cc3)c2)o1	3.75%
CCN1CCC(C(=O)Nc2n[nH]c3nnc(-c4cccc(F)c4F)cc23)CC1	0.26%
FC(F)(F)CNc1nccc(-c2cnn3ncccc23)n1	1.58%
c1ccc(-c2n[nH]cc2-c2ccnc(-c3ccc(OCCn4ccnc4)cc3)c2)nc1	3.98%
COc1cccc(Nc2nccc(-c3cnn4ncccc34)n2)c1	10.5%
CS(=O)(=O)CCNCc1ccc(-c2ccc3ncnc(Nc4ccc(OCc5ccccc5)cc4)c3c2)o1	2.56%
CN1CCN(Cc2ccc(-c3cc4ncnc(Nc5ccc(OCc6cccc(F)c6)c(Cl)c5)c4s3)o2)CC1	1.25% and 4.7%
O=C(O[C@H]1CN[C@H](C#Cc2cc3ncnc(Nc4ccc5c(cnn5Cc5ccccc5)c4)c3s2)C1)N1CCOCC1	-0.97%
O=C(O[C@H]1CN[C@H](C#Cc2cc3ncnc(Nc4ccc5c(ccn5Cc5cc(F)ccc5F)c4)c3s2)C1)N1CCOCC1	4.34%
CS(=O)(=O)Nc1ccc(-c2ccc3c(NC(=O)C4CC4)n[nH]c3c2)cc1	3.37%
O=C(Nc1n[nH]c2nnc(-c3cccnc3)cc12)C1CC1	0.76%

Compound	inhibition
COc1ccc(Nc2ncc(-c3ccccc3)o2)cc1OC	4.59%
COc1ccc(-c2nn3ncccc3c2-c2ccnc(Nc3ccc(F)c(F)c3)n2)cc1	4.5%
OCCCNc1nccc(-c2c(-c3ccc(F)cc3)nn3cc(C(F)(F)F)ccc23)n1	5.75%
CC1(C)CC(n2cnc(-c3ccc(F)cc3)c2-c2ccnc(N)n2)CC(C)(C)N1	3.62%
Cc1cc(O)cc(C)c1/C=C/c1cncc(C(N)=O)c1	2.18%
CN1CCC(n2cnc(-c3ccc(F)cc3)c2-c2ccnc(NCCO)n2)CC1	4.02%
O=C1Nc2ccccc2/C1=C1\CCc2cc(O)ccc21	56.7%
CC1=C(C(=O)Nc2ccc3[nH]ncc3c2)C(c2ccc(F)cc2)N=C(c2ccc(C(F)(F)F)nc2)N1 (stereo unspecified)	14.9%
COC(=O)Nc1nc2ccc(Oc3ccc(NC(=O)Nc4cc(C(F)(F)F)ccc4F)cc3)cc2s1	2.86%
Cn1c(-c2nonc2N)nc2cnccc21	39.6%
CNC(=O)c1ncccc1Nc1nc(Nc2cc3c(cc2OC)CCCN3C(=O)CN(C)C)nc2[nH]ccc12	5.8%
COc1c(C(N)=O)cc(-c2ccc(Cl)cc2)cc1-c1ccc(S(N)(=O)=O)cc1	5.79%
CS(=O)(=O)CCNCc1ccc(-c2ccc3ncnc(Nc4ccc(OCc5cccc(C(F)(F)F)c5)cc4)c3c2)o1	2.03%
NC(=O)c1ccc2c(-c3ccnc(NCCCO)n3)c(-c3ccc(F)cc3)nn2c1	2.05%
COc1cc(Nc2ncc(-c3ccccc3)o2)cc(OC)c1	2.84%
